# According to ChEMBL document CHEMBL2218924, “A broad activity screen in support of a chemogenomic map for kinase signalling research and drug discovery” (Biochem J, 2013):
# Tests used:
# [1] = target: Death-associated protein kinase 1 (Homo sapiens) (UniProt P53355); conditions: at 10 µM
# [2] = target: Death-associated protein kinase 2 (Homo sapiens) (UniProt Q9UIK4); conditions: at 1 µM
# [3] = target: Death-associated protein kinase 2 (Homo sapiens) (UniProt Q9UIK4); conditions: at 10 µM
# [4] = target: T1, Serine/threonine-protein kinase DCLK2 (Homo sapiens) (UniProt Q8N568); conditions: at 1 µM
# T1 sequence (whole entry): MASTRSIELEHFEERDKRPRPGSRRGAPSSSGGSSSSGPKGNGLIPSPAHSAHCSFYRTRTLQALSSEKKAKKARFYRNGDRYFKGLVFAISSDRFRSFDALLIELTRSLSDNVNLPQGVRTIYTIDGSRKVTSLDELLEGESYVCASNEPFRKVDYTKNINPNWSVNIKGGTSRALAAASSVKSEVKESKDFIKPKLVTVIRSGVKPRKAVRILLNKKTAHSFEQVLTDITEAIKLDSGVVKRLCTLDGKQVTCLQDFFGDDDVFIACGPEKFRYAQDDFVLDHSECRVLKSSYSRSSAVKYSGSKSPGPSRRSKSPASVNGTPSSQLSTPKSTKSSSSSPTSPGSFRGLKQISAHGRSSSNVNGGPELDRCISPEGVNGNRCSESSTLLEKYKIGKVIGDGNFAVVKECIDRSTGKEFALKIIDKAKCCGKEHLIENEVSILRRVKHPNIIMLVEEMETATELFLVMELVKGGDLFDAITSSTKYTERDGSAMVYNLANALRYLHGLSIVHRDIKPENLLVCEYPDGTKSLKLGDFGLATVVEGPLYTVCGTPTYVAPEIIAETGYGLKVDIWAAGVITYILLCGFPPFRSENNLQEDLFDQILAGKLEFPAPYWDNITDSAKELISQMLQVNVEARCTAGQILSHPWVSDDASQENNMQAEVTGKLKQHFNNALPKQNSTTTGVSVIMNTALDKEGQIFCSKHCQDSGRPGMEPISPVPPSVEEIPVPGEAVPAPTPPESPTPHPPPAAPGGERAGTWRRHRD
# [5] = target: T1, Serine/threonine-protein kinase DCLK2 (Homo sapiens); conditions: at 10 µM
# [6] = target: T2, Discoidin domain-containing receptor 2 (Homo sapiens) (UniProt Q16832); conditions: at 10 µM
# T2 sequence (whole entry): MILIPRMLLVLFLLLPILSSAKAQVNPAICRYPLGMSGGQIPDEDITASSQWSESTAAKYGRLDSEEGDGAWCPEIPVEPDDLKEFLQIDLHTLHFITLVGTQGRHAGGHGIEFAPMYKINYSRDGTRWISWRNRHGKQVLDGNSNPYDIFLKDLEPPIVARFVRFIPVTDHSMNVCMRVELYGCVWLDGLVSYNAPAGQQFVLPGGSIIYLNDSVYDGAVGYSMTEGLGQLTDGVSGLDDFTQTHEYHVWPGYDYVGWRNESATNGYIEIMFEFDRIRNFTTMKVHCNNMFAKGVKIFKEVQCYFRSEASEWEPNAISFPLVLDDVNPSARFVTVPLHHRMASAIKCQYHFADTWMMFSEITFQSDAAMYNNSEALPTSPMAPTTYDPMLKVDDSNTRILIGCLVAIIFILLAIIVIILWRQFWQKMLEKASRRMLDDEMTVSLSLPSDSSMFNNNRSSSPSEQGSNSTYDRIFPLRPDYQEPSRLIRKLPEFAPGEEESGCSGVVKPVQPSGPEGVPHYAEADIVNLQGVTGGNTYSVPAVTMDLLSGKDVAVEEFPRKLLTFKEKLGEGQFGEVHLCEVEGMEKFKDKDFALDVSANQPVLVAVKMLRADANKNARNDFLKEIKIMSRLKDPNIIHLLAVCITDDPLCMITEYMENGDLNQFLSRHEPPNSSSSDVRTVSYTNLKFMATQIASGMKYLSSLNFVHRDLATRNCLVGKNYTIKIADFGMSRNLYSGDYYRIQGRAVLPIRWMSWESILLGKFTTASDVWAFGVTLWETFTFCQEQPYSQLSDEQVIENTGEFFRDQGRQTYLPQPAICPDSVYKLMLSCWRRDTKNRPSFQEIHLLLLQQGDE
# [7] = target: T3, Serine/threonine-protein kinase 17A (Homo sapiens) (UniProt Q9UEE5); conditions: at 1 µM
# T3 sequence (whole entry): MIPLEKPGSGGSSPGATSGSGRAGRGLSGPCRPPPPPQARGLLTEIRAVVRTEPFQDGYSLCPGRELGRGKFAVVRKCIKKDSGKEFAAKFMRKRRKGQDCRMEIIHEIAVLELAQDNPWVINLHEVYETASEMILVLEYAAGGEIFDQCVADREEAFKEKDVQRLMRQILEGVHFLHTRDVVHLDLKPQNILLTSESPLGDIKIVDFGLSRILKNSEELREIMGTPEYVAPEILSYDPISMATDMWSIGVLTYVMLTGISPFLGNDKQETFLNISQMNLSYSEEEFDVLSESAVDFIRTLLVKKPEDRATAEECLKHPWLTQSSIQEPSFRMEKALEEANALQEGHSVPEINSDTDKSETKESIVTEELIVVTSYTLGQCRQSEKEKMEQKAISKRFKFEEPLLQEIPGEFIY
# [8] = target: T3, Serine/threonine-protein kinase 17A (Homo sapiens); conditions: at 10 µM
# [9] = target: T4, Ephrin type-A receptor 1 (Homo sapiens) (UniProt P21709); conditions: at 1 µM
# T4 sequence (whole entry): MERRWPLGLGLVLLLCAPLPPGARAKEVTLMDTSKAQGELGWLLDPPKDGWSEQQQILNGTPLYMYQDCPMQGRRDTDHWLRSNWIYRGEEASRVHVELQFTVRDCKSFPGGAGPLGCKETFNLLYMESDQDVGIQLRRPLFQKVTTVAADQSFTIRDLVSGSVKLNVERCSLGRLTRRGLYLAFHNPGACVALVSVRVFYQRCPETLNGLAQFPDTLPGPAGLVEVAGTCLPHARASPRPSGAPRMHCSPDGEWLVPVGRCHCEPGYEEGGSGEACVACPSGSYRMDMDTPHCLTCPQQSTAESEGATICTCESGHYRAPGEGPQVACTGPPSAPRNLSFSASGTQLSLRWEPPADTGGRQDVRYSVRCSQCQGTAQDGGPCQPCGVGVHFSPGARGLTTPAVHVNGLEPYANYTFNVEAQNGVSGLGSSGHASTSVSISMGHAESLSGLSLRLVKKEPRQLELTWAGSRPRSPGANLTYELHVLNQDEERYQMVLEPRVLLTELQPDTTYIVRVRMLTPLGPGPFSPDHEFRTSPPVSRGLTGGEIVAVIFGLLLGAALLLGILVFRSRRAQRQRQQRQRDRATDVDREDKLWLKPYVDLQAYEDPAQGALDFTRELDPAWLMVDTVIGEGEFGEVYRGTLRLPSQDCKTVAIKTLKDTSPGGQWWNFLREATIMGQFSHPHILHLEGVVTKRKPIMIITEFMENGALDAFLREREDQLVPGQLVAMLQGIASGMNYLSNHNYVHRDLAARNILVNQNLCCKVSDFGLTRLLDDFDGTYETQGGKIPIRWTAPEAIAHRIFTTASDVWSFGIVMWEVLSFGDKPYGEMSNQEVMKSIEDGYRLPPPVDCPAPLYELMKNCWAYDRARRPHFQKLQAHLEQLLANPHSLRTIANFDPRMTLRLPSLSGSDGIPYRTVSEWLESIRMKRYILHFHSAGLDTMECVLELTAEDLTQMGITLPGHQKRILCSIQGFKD
# [10] = target: T4, Ephrin type-A receptor 1 (Homo sapiens); conditions: at 10 µM
# [11] = target: Ephrin type-A receptor 2 (Homo sapiens) (UniProt P29317); conditions: at 1 µM
# [12] = target: Ephrin type-A receptor 2 (Homo sapiens) (UniProt P29317); conditions: at 10 µM
# [13] = target: T5, Ephrin type-A receptor 3 (Homo sapiens) (UniProt P29320); conditions: at 1 µM
# T5 sequence (whole entry): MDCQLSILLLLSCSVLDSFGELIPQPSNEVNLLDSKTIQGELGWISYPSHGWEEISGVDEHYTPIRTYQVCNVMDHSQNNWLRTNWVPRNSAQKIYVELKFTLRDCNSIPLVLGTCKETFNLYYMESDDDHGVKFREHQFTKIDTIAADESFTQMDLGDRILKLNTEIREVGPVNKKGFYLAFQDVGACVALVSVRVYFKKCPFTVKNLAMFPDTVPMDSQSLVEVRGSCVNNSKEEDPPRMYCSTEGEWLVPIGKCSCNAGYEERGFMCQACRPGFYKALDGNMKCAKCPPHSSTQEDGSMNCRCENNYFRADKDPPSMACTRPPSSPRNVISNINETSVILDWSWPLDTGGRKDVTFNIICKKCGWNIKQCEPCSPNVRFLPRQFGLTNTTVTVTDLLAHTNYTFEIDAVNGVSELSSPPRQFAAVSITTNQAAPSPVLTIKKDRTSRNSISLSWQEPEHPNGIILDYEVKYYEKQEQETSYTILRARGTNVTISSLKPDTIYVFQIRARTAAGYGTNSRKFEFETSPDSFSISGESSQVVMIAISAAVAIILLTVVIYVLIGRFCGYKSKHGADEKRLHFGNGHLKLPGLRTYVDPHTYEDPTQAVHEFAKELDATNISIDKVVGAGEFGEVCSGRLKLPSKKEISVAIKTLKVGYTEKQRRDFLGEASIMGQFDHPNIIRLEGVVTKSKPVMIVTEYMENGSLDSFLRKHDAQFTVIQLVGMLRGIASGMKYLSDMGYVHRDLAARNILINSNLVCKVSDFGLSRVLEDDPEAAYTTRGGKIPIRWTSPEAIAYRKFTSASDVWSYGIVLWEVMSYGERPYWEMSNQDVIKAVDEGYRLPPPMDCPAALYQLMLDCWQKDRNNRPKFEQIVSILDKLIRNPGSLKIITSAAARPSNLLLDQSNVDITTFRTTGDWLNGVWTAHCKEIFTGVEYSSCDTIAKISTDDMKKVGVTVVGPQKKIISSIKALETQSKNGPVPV
# [14] = target: T6, Myotonin-protein kinase (Homo sapiens) (UniProt Q09013); conditions: at 1 µM
# T6 sequence (whole entry): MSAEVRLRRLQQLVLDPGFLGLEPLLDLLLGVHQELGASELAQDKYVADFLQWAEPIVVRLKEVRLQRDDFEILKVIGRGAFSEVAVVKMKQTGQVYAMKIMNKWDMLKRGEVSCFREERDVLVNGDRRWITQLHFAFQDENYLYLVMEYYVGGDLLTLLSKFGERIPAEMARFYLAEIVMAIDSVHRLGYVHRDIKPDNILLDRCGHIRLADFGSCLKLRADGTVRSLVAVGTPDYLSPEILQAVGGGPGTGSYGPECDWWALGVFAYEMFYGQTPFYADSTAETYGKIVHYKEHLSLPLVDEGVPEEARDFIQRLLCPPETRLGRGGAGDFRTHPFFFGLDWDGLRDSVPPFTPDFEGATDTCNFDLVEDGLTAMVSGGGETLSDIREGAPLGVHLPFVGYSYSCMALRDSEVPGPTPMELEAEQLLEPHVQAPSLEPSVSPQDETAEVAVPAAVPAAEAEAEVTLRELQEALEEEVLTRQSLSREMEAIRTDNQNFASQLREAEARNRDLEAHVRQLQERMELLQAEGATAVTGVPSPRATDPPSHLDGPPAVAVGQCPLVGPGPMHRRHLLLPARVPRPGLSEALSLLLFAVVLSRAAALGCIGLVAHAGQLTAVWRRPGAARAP
# [15] = target: T6, Myotonin-protein kinase (Homo sapiens); conditions: at 10 µM
# [16] = target: T7, Dual specificity tyrosine-phosphorylation-regulated kinase 2 (Homo sapiens) (UniProt Q92630); conditions: at 1 µM
# T7 sequence (whole entry): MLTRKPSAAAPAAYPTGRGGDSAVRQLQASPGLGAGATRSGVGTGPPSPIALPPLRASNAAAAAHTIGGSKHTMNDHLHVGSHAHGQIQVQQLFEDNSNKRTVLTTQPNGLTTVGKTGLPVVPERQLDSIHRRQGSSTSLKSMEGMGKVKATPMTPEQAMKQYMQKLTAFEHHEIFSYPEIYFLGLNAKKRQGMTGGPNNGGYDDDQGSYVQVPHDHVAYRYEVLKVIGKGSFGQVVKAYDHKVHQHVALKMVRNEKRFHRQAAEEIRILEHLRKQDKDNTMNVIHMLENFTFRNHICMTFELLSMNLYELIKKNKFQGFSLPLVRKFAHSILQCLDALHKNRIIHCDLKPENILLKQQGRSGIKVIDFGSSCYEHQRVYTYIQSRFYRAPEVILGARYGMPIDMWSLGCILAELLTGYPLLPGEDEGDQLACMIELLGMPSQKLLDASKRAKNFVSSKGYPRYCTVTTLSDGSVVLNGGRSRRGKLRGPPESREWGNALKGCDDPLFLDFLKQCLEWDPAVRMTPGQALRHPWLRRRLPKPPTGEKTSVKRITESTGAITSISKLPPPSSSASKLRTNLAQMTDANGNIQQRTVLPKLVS
# [17] = target: T7, Dual specificity tyrosine-phosphorylation-regulated kinase 2 (Homo sapiens); conditions: at 10 µM
# [18] = target: T2, Discoidin domain-containing receptor 2 (Homo sapiens); conditions: at 1 µM
# Ephrin type-A receptor 2 (Homo sapiens), sequence (P29317 whole entry): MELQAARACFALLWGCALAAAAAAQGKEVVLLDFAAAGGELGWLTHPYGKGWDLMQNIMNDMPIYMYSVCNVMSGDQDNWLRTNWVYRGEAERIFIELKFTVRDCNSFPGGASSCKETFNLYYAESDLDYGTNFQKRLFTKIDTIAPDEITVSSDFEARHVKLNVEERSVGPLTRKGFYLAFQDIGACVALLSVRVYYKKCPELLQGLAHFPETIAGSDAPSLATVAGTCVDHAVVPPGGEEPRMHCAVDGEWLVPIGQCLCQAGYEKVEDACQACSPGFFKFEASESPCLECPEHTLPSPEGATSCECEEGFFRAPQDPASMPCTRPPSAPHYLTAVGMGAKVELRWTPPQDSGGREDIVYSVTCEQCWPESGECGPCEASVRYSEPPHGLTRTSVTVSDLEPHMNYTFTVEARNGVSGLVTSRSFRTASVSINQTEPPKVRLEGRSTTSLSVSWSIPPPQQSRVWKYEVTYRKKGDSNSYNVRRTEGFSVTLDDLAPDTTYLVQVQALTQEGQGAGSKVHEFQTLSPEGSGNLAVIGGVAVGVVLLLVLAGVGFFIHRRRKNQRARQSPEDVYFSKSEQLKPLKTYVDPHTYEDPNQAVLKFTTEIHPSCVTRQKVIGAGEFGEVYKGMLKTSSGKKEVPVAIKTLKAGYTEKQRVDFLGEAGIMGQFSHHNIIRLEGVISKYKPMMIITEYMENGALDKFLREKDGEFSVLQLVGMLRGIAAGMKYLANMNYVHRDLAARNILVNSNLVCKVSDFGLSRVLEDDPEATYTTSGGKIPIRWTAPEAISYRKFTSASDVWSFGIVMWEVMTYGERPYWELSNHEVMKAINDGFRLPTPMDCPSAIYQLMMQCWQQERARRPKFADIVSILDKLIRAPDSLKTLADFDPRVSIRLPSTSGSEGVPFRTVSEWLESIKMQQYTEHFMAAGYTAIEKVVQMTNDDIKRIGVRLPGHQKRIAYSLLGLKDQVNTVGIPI
# Death-associated protein kinase 1 (Homo sapiens), sequence (P53355 whole entry, looked up): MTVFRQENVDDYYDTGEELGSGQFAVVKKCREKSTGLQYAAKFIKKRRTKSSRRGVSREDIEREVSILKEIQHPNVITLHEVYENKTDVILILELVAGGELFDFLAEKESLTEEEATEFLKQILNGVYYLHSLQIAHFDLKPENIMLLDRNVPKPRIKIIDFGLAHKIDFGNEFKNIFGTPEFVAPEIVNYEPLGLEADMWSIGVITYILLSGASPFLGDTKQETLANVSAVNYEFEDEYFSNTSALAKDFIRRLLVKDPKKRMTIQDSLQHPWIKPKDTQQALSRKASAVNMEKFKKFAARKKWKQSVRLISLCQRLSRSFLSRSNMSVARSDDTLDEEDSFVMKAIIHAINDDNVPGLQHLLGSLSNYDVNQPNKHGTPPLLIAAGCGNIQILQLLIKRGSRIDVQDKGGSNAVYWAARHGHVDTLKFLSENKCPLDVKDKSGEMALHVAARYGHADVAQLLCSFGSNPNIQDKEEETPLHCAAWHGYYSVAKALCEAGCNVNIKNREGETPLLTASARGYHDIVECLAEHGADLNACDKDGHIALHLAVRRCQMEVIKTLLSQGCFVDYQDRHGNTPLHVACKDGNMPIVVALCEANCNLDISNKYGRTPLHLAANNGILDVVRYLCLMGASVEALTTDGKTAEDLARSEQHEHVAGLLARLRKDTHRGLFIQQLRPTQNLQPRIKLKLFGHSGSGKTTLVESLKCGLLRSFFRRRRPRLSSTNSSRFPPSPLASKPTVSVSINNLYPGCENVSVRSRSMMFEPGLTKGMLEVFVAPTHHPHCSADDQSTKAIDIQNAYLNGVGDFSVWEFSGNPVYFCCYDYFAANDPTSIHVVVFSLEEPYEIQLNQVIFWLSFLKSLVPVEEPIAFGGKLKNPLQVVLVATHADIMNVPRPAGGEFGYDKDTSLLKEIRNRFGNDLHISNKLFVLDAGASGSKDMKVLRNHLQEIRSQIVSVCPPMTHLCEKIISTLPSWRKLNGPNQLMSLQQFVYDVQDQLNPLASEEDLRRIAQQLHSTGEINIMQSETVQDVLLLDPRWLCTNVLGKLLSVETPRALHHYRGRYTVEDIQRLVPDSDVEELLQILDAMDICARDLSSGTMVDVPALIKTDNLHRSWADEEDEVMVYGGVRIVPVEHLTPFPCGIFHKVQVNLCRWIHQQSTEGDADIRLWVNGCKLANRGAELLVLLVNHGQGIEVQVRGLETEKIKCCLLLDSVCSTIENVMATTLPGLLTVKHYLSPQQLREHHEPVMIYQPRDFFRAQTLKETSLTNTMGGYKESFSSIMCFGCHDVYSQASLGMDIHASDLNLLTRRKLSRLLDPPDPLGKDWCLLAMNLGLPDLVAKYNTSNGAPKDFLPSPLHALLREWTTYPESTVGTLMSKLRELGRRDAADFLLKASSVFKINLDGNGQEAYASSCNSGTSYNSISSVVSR
# Death-associated protein kinase 2 (Homo sapiens), sequence (Q9UIK4 whole entry, looked up): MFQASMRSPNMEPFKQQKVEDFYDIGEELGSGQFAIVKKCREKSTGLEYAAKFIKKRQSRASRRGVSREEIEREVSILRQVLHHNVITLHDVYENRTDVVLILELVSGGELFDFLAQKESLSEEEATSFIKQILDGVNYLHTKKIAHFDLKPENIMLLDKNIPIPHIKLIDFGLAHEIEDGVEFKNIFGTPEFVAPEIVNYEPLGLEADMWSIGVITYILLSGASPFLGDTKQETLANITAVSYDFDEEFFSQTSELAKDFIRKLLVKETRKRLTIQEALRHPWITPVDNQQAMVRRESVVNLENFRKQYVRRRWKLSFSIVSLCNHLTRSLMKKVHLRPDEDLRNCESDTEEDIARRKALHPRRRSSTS
SMILES,residual activity [1],residual activity [2],residual activity [3],residual activity [4],residual activity [5],residual activity [6],residual activity [7],residual activity [8],residual activity [9],residual activity [10],residual activity [11],residual activity [12],residual activity [13],residual activity [14],residual activity [15],residual activity [16],residual activity [17],residual activity [18]
NC(=O)Nc1sc(-c2ccc(F)cc2)cc1C(N)=O,70%,95%,64%,96%,78%,40%,69%,39%,9%,6%,32%,4%,80%,–,–,–,–,–
CC(C)(C)c1nc2c3ccc(F)cc3c3c(=O)[nH]ccc3c2[nH]1,3%,11%,14%,38%,27%,–,0%,0%,74%,–,103%,103%,99%,–,–,–,–,–
O=C1NC(=O)C(c2cn(CCCn3ccnc3)c3ccccc23)=C1Nc1ccccc1,–,–,–,100%,79%,–,–,–,–,–,–,–,–,120%,124%,–,–,–
O=C1Cc2c([nH]c3ccc(Br)cc23)-c2ccccc2N1,–,–,–,–,–,–,76%,39%,91%,78%,–,–,83%,97%,83%,92%,45%,–
CCCCc1c(-c2ccc(OC)cc2)[nH]c2nccnc12,–,101%,100%,72%,106%,59%,79%,80%,29%,3%,87%,82%,74%,–,–,–,–,71%
CCCCc1c(-c2ccc(O)cc2)[nH]c2nccnc12,–,89%,96%,–,–,36%,77%,44%,29%,47%,82%,60%,72%,–,–,85%,34%,71%
O=C(c1cc2cc(O)ccc2[nH]1)c1cc2cc(O)ccc2[nH]1,–,–,73%,70%,59%,–,13%,2%,83%,47%,–,–,–,120%,122%,81%,47%,–
O=S(=O)(c1cccc2cnccc12)N1CCCNCC1,–,–,–,–,–,–,–,–,100%,–,–,–,–,–,–,–,–,–
O=C1C(Cl)=C(N2C(=O)CCC2=O)C(=O)c2ccccc21,90%,–,–,–,–,–,–,82%,–,84%,93%,–,85%,–,85%,100%,92%,89%
